This note sets out measurements from PubChem BioAssay AID485346 (Sanford-Burnham Center for Chemical Genomics, 2010).

Among all 330,000 compounds or so, about 10,000 (3%) were called active. For the sample, actives were picked, then their nearest neighbours and some compounds at random. Unmarked numbers belong to inactive results.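 Rule for the calls: active = inhibition of at least 50% at 8 µM in the primary screen; inactive = the rest.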

Sequence of Protein Mdm4 (Homo sapiens) + E3 ubiquitin-protein ligase Mdm2 (Homo sapiens) (O15151 whole entry, looked up): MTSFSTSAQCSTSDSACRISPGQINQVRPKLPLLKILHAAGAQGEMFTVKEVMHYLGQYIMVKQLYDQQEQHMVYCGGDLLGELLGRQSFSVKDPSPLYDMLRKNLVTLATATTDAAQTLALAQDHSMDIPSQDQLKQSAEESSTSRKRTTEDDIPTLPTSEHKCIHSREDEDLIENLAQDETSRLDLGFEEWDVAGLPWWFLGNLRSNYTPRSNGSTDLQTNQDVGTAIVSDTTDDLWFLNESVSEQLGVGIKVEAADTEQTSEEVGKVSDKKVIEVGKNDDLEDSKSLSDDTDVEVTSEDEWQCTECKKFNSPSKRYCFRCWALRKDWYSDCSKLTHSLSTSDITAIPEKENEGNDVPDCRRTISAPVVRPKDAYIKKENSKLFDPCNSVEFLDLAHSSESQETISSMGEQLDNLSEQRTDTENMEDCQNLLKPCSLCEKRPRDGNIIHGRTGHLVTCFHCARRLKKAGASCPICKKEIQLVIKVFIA
Sequence of Protein Mdm4 (Homo sapiens) + E3 ubiquitin-protein ligase Mdm2 (Homo sapiens) (Q00987 whole entry, looked up): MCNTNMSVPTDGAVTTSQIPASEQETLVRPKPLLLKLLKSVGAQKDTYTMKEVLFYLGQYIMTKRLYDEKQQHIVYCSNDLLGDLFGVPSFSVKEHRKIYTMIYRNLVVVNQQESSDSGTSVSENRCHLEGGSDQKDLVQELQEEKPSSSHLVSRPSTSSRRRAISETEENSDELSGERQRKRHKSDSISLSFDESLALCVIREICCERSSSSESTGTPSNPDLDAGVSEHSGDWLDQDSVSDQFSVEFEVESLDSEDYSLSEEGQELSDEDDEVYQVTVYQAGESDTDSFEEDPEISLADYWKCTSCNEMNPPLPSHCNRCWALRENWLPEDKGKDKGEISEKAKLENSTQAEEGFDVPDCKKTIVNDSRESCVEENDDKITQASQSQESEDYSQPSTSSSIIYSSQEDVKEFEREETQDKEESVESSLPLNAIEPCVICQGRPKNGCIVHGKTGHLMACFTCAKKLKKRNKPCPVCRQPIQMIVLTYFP

This assay concerns the target Protein Mdm4 (Homo sapiens) + E3 ubiquitin-protein ligase Mdm2 (Homo sapiens) (UniProt O15151+Q00987). The assay is described as follows: disruptors of Mdm2/MdmX RING complex – cell-based, luminescence, split luciferase, SaOS-2, uHTS, primary screen (AID 485346). Conditions: SaOS-2 split-luciferase Mdm2/MdmX complementation, at 8 µM, active compounds read high.
For orientation: inhibition means the change of the read-out against control, counted positive when it falls. For the molecule `C/C(=N\NC(=O)Cc1ccc(Br)cc1)c1cccnc1`, the inhibition was 9.71%.

`Cc1occc1-c1nnc(SCC(=O)NC2(C#N)CCCC2)n1C`: the inhibition is 22.7%.

On to `N#CC1=C(N)OC2=C(C(=O)CCC2)C1C1CC=CCC1` (centres undefined), for which the inhibition is -10%.

For `C[C@@H]1CN([C@@H](C)CO)C(=O)c2cccc(NS(=O)(=O)c3ccc(F)cc3)c2O[C@H]1CN(C)C(=O)NC1CCCCC1`, the inhibition was -2.62%.

For the molecule `COc1ccc(C2C(C#N)=C(N)Oc3cc(N)ccc32)cc1OC` (centres undefined), the inhibition is 50.9% (active).

Take `COc1ccc(C(=O)Nc2nc(-c3ccc(OC)cc3)c(-c3ccc([N+](=O)[O-])cc3)s2)cc1`: the inhibition is 13.4%.

Turning to `O=C(C[C@H]1C/C=C\C[C@@H](NC(=O)OCC2c3ccccc3-c3ccccc32)C(=O)O[C@@H](c2ccccc2)CNC1=O)N[C@H](CO)Cc1ccccc1`, the inhibition is 99.8% (active).

With `COc1cc(C(CCN2CCN(c3ccccc3)CC2)c2c(OC)cc(OC)c3ccc(=O)oc23)cc(OC)c1OC` (centres undefined), the inhibition was 15.2%.

As for `Cc1cc(C(=O)CCl)c(C)n1CC1COc2ccccc2O1` (centres undefined), the inhibition was 78.9% (active).

As to `O=C(Nc1ccccc1Cc1ccccc1)c1ccc2c(c1)SC1=NS(=O)(=O)CCN12`, the inhibition was 20.2%.

Regarding `CSc1nc(N)c(C#N)c(-c2ccccc2Cl)c1C#N`, the inhibition is 58.4% (active).

With `CC[C@]1(O)CC2CN(CCc3c([nH]c4ccccc34)[C@@](C(=O)OC)(c3cc4c(cc3OC)N(C=O)[C@H]3[C@@](O)(C(=O)OC)[C@H](OC(C)=O)[C@]5(CC)C=CCN6CC[C@]43[C@@H]65)C2)C1` (some centres undefined), the inhibition is 67.5% (active).

For the molecule `O=S(=O)(NCC1CN(S(=O)(=O)c2ccc3c(c2)OCCO3)C1)c1c(F)cccc1F`, the inhibition was -1.76%.

Consider `COc1ccc(S(=O)(=O)N2CCOCC2)cc1NC(=O)Cc1coc2cc(C)ccc12`, for which the inhibition is 3.68%.

On to `Cc1nn(CCOc2ccc(Br)cc2)c(C)c1[N+](=O)[O-]`, for which the inhibition was 18.2%.

For the molecule `C=C(C)c1cccc(C(C)(C)NC(=O)NCCN(CC)CC)c1`, the inhibition was 14.6%.

Consider `COC(=O)CCCCCN1C(=O)NC(c2ccc(-c3ccccc3)cc2)C(C(=O)OCc2ccccc2)=C1C` (centres undefined), for which the inhibition was 22.2%.

In the case of `CCC(CC)c1nnc(NC(=O)c2nn(C)c(=O)c3ccccc23)s1`, the inhibition was -51.8%.

Consider `CCN1C(=NCc2ccc(OC)cc2)N[C@@H](CCc2ccccc2)[C@H](C(=O)NCc2ccc(OC)cc2)[C@H]1C`, for which the inhibition was 14.2%.

Turning to `Clc1ccc(Cn2ncc3c(NCc4cccnc4)ncnc32)cc1`, the inhibition is 20.9%.

In the case of `CCOC(=O)C1(CCOc2ccccc2)CCN(Cc2ccc(C#CCCO)cc2)CC1`, the inhibition was 27.4%.

As to `Nc1nonc1-n1nnc(C(=O)N/N=C\c2ccncc2)c1CN1CCCCC1`, the inhibition was 3.58%.

Take `CCOc1cc(-c2cc(-c3ccc(OC)cc3)nc(N)c2C#N)ccc1O`: the inhibition is 14.7%.

Consider `COc1cccc(CNn2cn[nH]c2=S)c1OCc1ccccc1`, for which the inhibition was 24.6%.

In the case of `COc1ccc(S(=O)(=O)N2CCC(C(=O)N3CCc4ccccc4C3)CC2)cc1OC`, the inhibition is -18.3%.

As for `Cc1ccc(CNC(=O)[C@@H](NC(=O)Cc2ccccc2)C(C)C)cc1`, the inhibition is 33.2%.

Consider `CCOC(=O)C(Sc1ncc(C#N)c(N)n1)C(C)C` (centres undefined), for which the inhibition was 15.2%.

Regarding `O=C(CCC(=O)N1CCCC1)Nc1ccc([N+](=O)[O-])cc1`, the inhibition was 8.85%.

On to `CN1CCN(c2ccc(S(=O)(=O)N3CCCCC3)cc2NC(=O)Cc2ccccc2F)CC1`, for which the inhibition is 9.14%.

Regarding `CCCC[C@@H]1CN=C(N)N1CCc1cc(C(F)(F)F)cc(C(F)(F)F)c1`, the inhibition was 68.1% (active).

For `COc1ccc(CCN2CC(C(=O)NCCN3CCNC3=O)CCC2=O)cc1` (centres undefined), the inhibition is 7.59%.

Take `O=C(CSc1nc2ccccc2[nH]1)Nc1nc(-c2ccccc2)c(-c2ccccc2)o1`: the inhibition was 13.9%.

Regarding `Cc1ccc(C(=O)NCCc2nnc(SCC(=O)Nc3cccc(C(=O)O)c3)n2C)cc1`, the inhibition is -17.8%.

Take `CCOC(=O)c1c(-c2ccc(C)cc2C)csc1NC(=O)CSc1nnnn1C`: the inhibition is 73.7% (active).

For `Cc1ccc(Nc2cc(=O)n(C3CCCCC3)c(=O)[nH]2)cc1C`, the inhibition is 54.2% (active).

`COc1ccccc1N1CCN(/N=C/c2ccc(O)cc2O)CC1`: the inhibition is 16.1%.

On to `O=C(CCc1ccccc1Cl)Nc1ccc(S(=O)(=O)Nc2nccs2)cc1`, for which the inhibition was 7.38%.

Turning to `COc1ccc(OC)c(S(=O)(=O)n2c([N+](=O)[O-])cnc2C)c1`, the inhibition is 22.7%.

`CCCCCCCCCCOC(=O)Cn1c(COc2cccc(OC)c2)[n+](C)c2ccccc21`: the inhibition is 61.7% (active).

Take `O=C(CCNC(=O)c1ccc(Cl)cc1)NC1CCCc2ccccc21` (centres undefined): the inhibition was 82.7% (active).

Turning to `CCc1nc(C)cn1S(=O)(=O)c1cc([N+](=O)[O-])ccc1Cl`, the inhibition is 66.2% (active).

On to `O=C(NCC1CCCO1)c1ccc2ccccc2n1` (centres undefined), for which the inhibition was -19.2%.

As to `O=C1C=C(c2cc(C(F)(F)F)cc(C(F)(F)F)c2)C[C@@H](c2ccc3c(c2)OCO3)C1`, the inhibition was 15.2%.

For the molecule `OC(COc1ccc(Br)cc1)CN1CCCC1` (centres undefined), the inhibition is 2.28%.

With `CC(=O)Nc1ccc(S(=O)(=O)N(CCc2ccccc2)CC(=O)N/N=C/c2ccc(C(=O)O)cc2)cc1`, the inhibition is -1.72%.

On to `Cc1c(Br)c([N+](=O)[O-])nn1C(C)C(=O)Nc1nccs1` (centres undefined), for which the inhibition was 9.97%.

Take `Cc1ccc(C)c(OCCC(=O)OCC(=O)NC(=O)NCc2ccccc2)c1`: the inhibition was 6.63%.

Take `CC(=O)NC1CCN(CC(=O)Nc2nccs2)CC1`: the inhibition is 10.5%.

Regarding `Cc1ccc(N2CC(C(=O)NCCS(=O)(=O)N3CCN(c4ccccc4)CC3)CC2=O)cc1` (centres undefined), the inhibition was 37.2%.

Take `COC(=O)Cn1cc(/C=C/[N+](=O)[O-])c2ccccc21`: the inhibition was 23.4%.

Turning to `CCCCN(CCCC)CCC(O)c1cc2c(Cl)cc(Cl)cc2c2cc(C(F)(F)F)ccc12` (centres undefined), the inhibition is 60.8% (active).

On to `CCN(CC)CCCN=Cc1c(O)n(-c2ccc(C)cc2)c(=O)c2ccccc12`, for which the inhibition was -22.5%.

In the case of `Cc1ccc(NC(=O)c2cccc(S(=O)(=O)N3CCCc4ccccc43)c2)nc1`, the inhibition is 2.43%.

Take `C=C(C)C(=O)Nc1cccc(C(C)=O)c1`: the inhibition is 20.2%.

`CC(=O)Nc1ccc(CN2CCN(Cc3ccc(F)c(F)c3)C(CCO)C2)cc1` (centres undefined): the inhibition is -4.68%.

Turning to `Cc1c(NC(=O)CCC2CCCCC2)cc(C(=O)N2CCOCC2)cc1[N+](=O)[O-]`, the inhibition is -15.2%.

As to `C/C=C/C=C/C(=O)O`, the inhibition was 19.9%.

`CC(C)n1cnc2c(NCc3ccccc3)cc(OCC3CCN(C)CC3)cc21`: the inhibition was 22.6%.

With `Cc1ccc(-c2nc(-c3ccncc3)no2)c(C)c1`, the inhibition was -116%.

Turning to `CN(C)CCCN(C(=O)c1ccc(S(=O)(=O)N2CCCCCC2)cc1)c1nc2cc3c(cc2s1)OCCO3`, the inhibition was 52.3% (active).

For `Cc1ccc(C(=O)NCCNC(=O)c2cnccn2)cc1`, the inhibition is 18.3%.

For the molecule `Cc1ccc(S(=O)(=O)N2CC(O)C[C@H]2C(=O)OCC(=O)Nc2ccc(N3CCOCC3)cc2)cc1C` (some centres undefined), the inhibition was 31.1%.

On to `O=C(CN1C(=O)c2ccccc2S1(=O)=O)NC1CCCCC1`, for which the inhibition was 12.3%.

Consider `COc1ccc(CC(=O)NCC(=O)N/N=C/c2cc(Br)ccc2OC)cc1`, for which the inhibition is 41.6%.

For the molecule `O=C(CN1CCCCCC1)NCCN1C(=O)S/C(=C\c2ccccc2Cl)C1=O`, the inhibition was 3.22%.

In the case of `O=C(CCNC(=O)c1ccccc1Cl)NCc1ccco1`, the inhibition was 2.16%.

In the case of `CCOc1ccccc1Nc1ccc2nonc2c1[N+](=O)[O-]`, the inhibition is 9.13%.

`Nc1nnc2c(C(F)(F)F)nc3ccccc3n12`: the inhibition was -2.03%.

As to `COc1ccccc1C(=O)NC(=O)COC(=O)C1CC1`, the inhibition is -22.8%.

`c1ccc(-c2cnc(CN3CCN(c4ccccc4)CC3)o2)cc1`: the inhibition is -0.44%.

As to `CN1CCN(C2Cc3ccc(Cl)cc3Sc3ccc(F)cc32)CC1` (centres undefined), the inhibition was 54.3% (active).

As for `CN(NC(=O)c1ccccc1)c1nc2ccccc2nc1C(F)(F)F`, the inhibition is 59.8% (active).

On to `O=c1oc2ccccc2cc1-c1cn(-c2ccccc2)c(=S)[nH]1`, for which the inhibition is 88.3% (active).

Consider `FC(F)(F)c1nnc2ccc(N3CCN(c4ccccc4)CC3)nn12`, for which the inhibition is 26.8%.

For `C/C=C/C=C/C(=O)OCC(=O)Nc1ccc(Cl)cc1`, the inhibition is 23.8%.

In the case of `COCCOC(=O)c1c(C)oc2cc(Br)c(OCC(N)=O)cc12`, the inhibition was 6.08%.

On to `O=c1[nH]cccc1-c1nc2ccccc2n1Cc1ccc(Cl)cc1`, for which the inhibition was -9.95%.

As for `CSc1ncc(Sc2ccccc2)c(C(=O)O)n1`, the inhibition is 8.72%.

With `COc1ccc(C2CC(c3cccs3)=NN2C(=O)CCC(=O)O)cc1OC` (centres undefined), the inhibition was 17.5%.

For `C=CCn1c(SCC(=O)NC)nnc1C12CC3CC(CC(C3)C1)C2`, the inhibition was 10.2%.

On to `CCc1cc2c(=O)n(-c3ccccc3)c(SCC(=O)O)nc2s1`, for which the inhibition is 0.424%.

Turning to `O=C(NCCCN1CCOCC1)c1cnn2c(-c3ccccc3)cc(-c3ccccc3)nc12`, the inhibition is 37.7%.

As to `N#Cc1nc(-c2cccc3ccccc23)oc1N`, the inhibition is 23%.

Take `COc1ccc(/C=N/NC(=O)c2cc(-c3cccc(C)c3)nc3ccccc23)cc1O`: the inhibition is 34.6%.

In the case of `COc1cccc(-c2cc3nc4c(c(N5CCC6(CC5)OCCO6)n3n2)CCCC4)c1`, the inhibition is 22.2%.

Turning to `COc1ccc(C2CC(c3cccs3)=NN2c2ccc(F)cc2)cc1OC` (centres undefined), the inhibition was -3.01%.

As for `COc1cccc(C2=CC(=O)C[C@H](c3ccc(F)cc3)C2)c1OC`, the inhibition is 11.8%.

Regarding `CCCCn1c(N)c(N(CC)C(=O)/C=C/c2ccco2)c(=O)[nH]c1=O`, the inhibition is 15.3%.

Consider `COc1ccc2c(c1)CCNC2Cc1ccc(OC)c(O)c1` (centres undefined), for which the inhibition was -20.9%.

With `O=C(N/N=C/c1cccnc1)c1ccc(NC(=O)c2ccc(F)cc2)cc1`, the inhibition is -2.66%.

With `CC(Nc1nc(C(F)(F)F)nc2ccccc12)c1cccs1` (centres undefined), the inhibition is 69.6% (active).

In the case of `COc1ccc(/C=C2\SC(=S)N(CCC(=O)Nc3ccccn3)C2=O)cc1OC`, the inhibition is 76.7% (active).

Take `COCCCN1C(=O)C(=O)/C(=C(/O)c2ccc(S(=O)(=O)N3CCOCC3)cc2)C1c1ccc(F)cc1` (centres undefined): the inhibition was -23.9%.

For the molecule `CC(=O)c1cc(NC(=O)c2ccccc2)c(=O)oc1/C=C/N(C)C`, the inhibition was -7.04%.
